Growth data for 17 compounds are collected here from PubChem BioAssay (NCI).

Structures are written as SMILES. “And” between values parts separate entries of the source, which are not always exact repeats. Equal entries are not always repeated. Compounds without any hit were thinned out: in the full panel of roughly 83,000, 20% have a hit.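 Growth was measured after 48 h exposure to one concentration of compound in 96-well plates. Values under 10 count as active.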 The source made the active and inactive calls.

Experiment in all cases: NCI-60 one-dose screen, 48 h (100 = growth as untreated, 0 = no growth, -100 = all killed)
What all share (conditions): 10 µM unless noted

The subject of experiment [1] is HCT-15 colon.
Experiment [2] concerns SNB-75 CNS.
For experiment [3], the system named is SNB-19 CNS.
For experiment [4], the system named is U251 CNS.
Experiment [5] deals with PC-3 prostate.
The test system of experiment [6] is SK-MEL-5 melanoma.
Experiment [7] deals with UACC-62 melanoma.
For experiment [8], the system named is LOX IMVI melanoma.
Experiment [9] has as its system SK-MEL-28 melanoma.
Experiment [10] concerns HT29 colon.

Regarding `C/C(=C(\c1ccc(OCCN2CCOCC2)cc1)c1ccc(OC(=O)Cc2ccccc2)cc1)c1ccc(Cl)cc1`, the growth in experiment [1] is 91.4% (inactive); in experiment [2], 95.7% (inactive); in [3], 96.3% (inactive); in [4], 99.2% (inactive); in experiment [5], 68.2% (inactive); in [6], 86.6% (inactive). In addition, the growth in experiment [7] was 85.4% (inactive); in experiment [8], 98.6% (inactive); in [9], 103% (inactive).
On to `CCOC(=O)c1c(SC)nc(-c2ccc(Cl)cc2)sc1=N`, for which, in experiment [7], the growth was 5.48% [100 µM] (active) and 7.26% [100 µM] (active).
On the same count and under the same terms, under `CN(N)/N=N/c1nc[nH]c1[N+](=O)[O-]` stands 21.2% [100 µM] (inactive) and -39.8% [100 µM] (active).
As to `C=CC1CN2CCC1CC2C(O)c1ccnc2ccccc12` (stereo not drawn), the growth in experiment [1] was 116% (inactive); in experiment [2], 124% (inactive); in [3], 124% (inactive); in [4], 115% (inactive); in experiment [5] it was 55.8% (inactive); in [6], 104% (inactive). In addition, the values for the growth in experiment [7], in experiment [8] and in experiment [9] were 113% (inactive), 117% (inactive) and 133% (inactive), respectively.
As for `C=C1C(=O)OC2/C=C(\C)CC/C=C(/C)CC(OC(=O)/C(=C/CO)CO)C12` (stereo not drawn), in [7], the growth is -89.6% [100 µM] (active) and -100% [100 µM] (active).
With `Cc1cc(N)ccc1N`, the growth in [1] is 105% (inactive); in [2], 92.3% (inactive); in experiment [3] it was 102% (inactive); in experiment [4], 93.2% (inactive); in experiment [5] it was 87.6% (inactive); in experiment [6], 97.2% (inactive). Also, the growth in experiment [7] was 103% (inactive); in experiment [8], 98.3% (inactive); in experiment [9] it was 107% (inactive).
Turning to `CC[C@H](C)[C@H](NC(=O)CN(C)C)C(=O)N(C)[C@H](C[C@@H](OC(C)=O)c1nc(C(=O)NC23CC(C(=O)OC)(C2)C3)cs1)C(C)C`, the growth is 21.6% (inactive) in [1]; 45.1% (inactive) in experiment [2]; 41.5% (inactive) in experiment [3]; 13.5% (inactive) in experiment [4]; 25.8% (inactive) in [5]; 12.6% (inactive) in experiment [6]. The growth in [7] was 24.4% (inactive); in [8] it was 19.7% (inactive); in experiment [9], 66.4% (inactive).
Regarding `CCOC(=O)C1C(c2ccco2)C2(C#N)C(=N)OC1(C)C2(C#N)C#N` (stereo not drawn), the growth in experiment [7] was 62% [100 µM] (inactive) and 20.8% [100 µM] (inactive).
Still for that read-out and setting: under `CCCC[C@@H]1CCN2C[C@@H](O)[C@@H](O)[C@@H]2[C@H]1O` stands 111% [100 µM] (inactive) and 89.9% [100 µM] (inactive).
With `O=C=Nc1ccc(Br)cc1`, the growth is 96.5% (inactive) in experiment [1]; 99.1% (inactive) in [2]; 111% (inactive) in [3]; 110% (inactive) in [4]; 78.8% (inactive) in experiment [5]; 81% (inactive) in experiment [6]. The growth in experiment [7] is 97.4% (inactive); in experiment [8] it was 106% (inactive); in experiment [9], 110% (inactive).
As to `O=[N+]([O-])c1c(Cl)cc(Cl)c([N+](=O)[O-])c1Cl`, the growth was 85.9% (inactive) in [1]; 113% (inactive) in experiment [3]; 96.1% (inactive) in [4]; 83.2% (inactive) in experiment [5]; 101% (inactive) in [6]; 108% (inactive) in [7]. Also, the growth is 33.6% (inactive) in experiment [8] and 100% (inactive) in [9].
With `CNC(=O)O/N=C(\SC)C(=O)N(C)C`, the growth in experiment [1] is 105% (inactive); in experiment [2], 101% (inactive); in experiment [3], 106% (inactive); in experiment [4], 101% (inactive); in [5] it was 85% (inactive); in experiment [6], 109% (inactive). For the same compound, the growth in [7] is 111% (inactive); in [8] it was 90.4% (inactive); in experiment [9], 113% (inactive).
As to `C(=NC1CCCCC1)=NC1CCCCC1`, the growth was 108% (inactive) in [1]; 87.5% (inactive) and 79.6% (inactive) in experiment [2]; 103% (inactive) and 83.9% (inactive) in [3]; 117% (inactive) in experiment [4]; 97.5% (inactive) and 48.6% (inactive) in experiment [5]; 103% (inactive) and 61.4% (inactive) in experiment [6]. For the same compound, the growth was 104% (inactive) and 87.6% (inactive) in experiment [7]; 97.2% (inactive) and 94.9% (inactive) in experiment [9].
As to `COC12CC3(C)C(C4=CC(=O)OC4)CCC3(O)C3CCC4=CC(=O)CCC4(CO1)C32` (stereo not drawn), the growth was 101% (inactive) in experiment [1]; 90.6% (inactive) in experiment [2]; 107% (inactive) in experiment [3]; 103% (inactive) in [4]; 106% (inactive) in experiment [6]; 99.6% (inactive) in experiment [7]. The growth was 102% (inactive) in experiment [8] and 122% (inactive) in experiment [9].
On to `CCOC(=O)C1C(C=C(C)C)C1(C)C` (stereo not drawn), for which the growth in [10] was 116% (inactive); in experiment [3], 103% (inactive); in [4], 99.3% (inactive); in experiment [5] it was 93% (inactive); in experiment [6] it was 109% (inactive); in experiment [7], 99.8% (inactive). In addition, the growth in experiment [8] is 104% (inactive).
Take `C#Cc1cccc(Nc2nc(Cl)nc3cc(NC(=O)CF)ccc23)c1`: the growth in [1] was 35.4% (inactive); in experiment [2], 61.2% (inactive); in experiment [3], 89% (inactive); in experiment [4], 79.3% (inactive); in experiment [5] it was 57.8% (inactive); in experiment [6], 37.3% (inactive). Moreover, the values for the growth in [7], in [8] and in [9] were 72.9% (inactive), 65.2% (inactive) and 73.2% (inactive), respectively.
Regarding `CN(C)c1ccc(N)cc1`, the growth was 106% (inactive) and 83.6% (inactive) in [1]; 83.4% (inactive) and 62.8% (inactive) in experiment [2]; 99.5% (inactive) and 47.8% (inactive) in experiment [3]; 98.2% (inactive) and 17.5% (inactive) in [4]; 81.3% (inactive) and 50.8% (inactive) in experiment [5]; 96.4% (inactive) and 44.5% (inactive) in experiment [6]. Moreover, the growth was 89% (inactive) and 43.3% (inactive) in experiment [7]; 94.2% (inactive) and 27.2% (inactive) in experiment [8]; 115% (inactive) and 73.2% (inactive) in experiment [9].
